Compounds with a hit are over-represented: about 3.3% of the library has one in this group of screens.
Vaccinia mCherry = qHTS for Stage-Specific Inhibitors of Vaccinia Orthopoxvirus: mCherry Reporter Primary qHTS. Potency, µM (highest dose often 36.5 µM), without a hit: at the highest dose activity change, negative = inhibition, most hits filed as inhibitors. 310,000 tested, 0.63% active. Vaccinia virus mCherry reporter infection, fluorescence. AID 720579, 2013; calls by dose curve; tested in A549 cells; note: nearly all actives have a fitted effect of over 35% in size
HCV inh = qHTS Assay for Inhibitors of Hepatitis C Virus (HCV). Huh7.5.1 HCVcc-Cre infection, luciferase reporter, 44 h. Potency, µM (doses to about 41.8 µM), inactives show at the top dose activity change, negative = inhibition, actives largely listed as inhibitors. 340,000 tested, 3.4% active. AID 651820, 2012; active = well fitted inhibition curve with a large enough effect; inconclusive = small, poorly fitted or top-dose-only effect, or another doubt; inactive = no such curve, though single readings can be large or run the other way
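1,000 cells/well; 4 h culture; + compound; + HCVcc-Cre (~0.5 moi); 44 h; luciferase substrate, RT 15 min; read 15 sec.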
VACV Venus inh = qHTS for Stage-Specific Inhibitors of Vaccinia Orthopoxvirus: Venus Reporter Primary qHTS. Vaccinia virus Venus reporter expression, fluorescence. Potency, µM (highest dose often 36.5 µM), inactives show at the highest dose activity change, negative = inhibition, hits mostly inhibitors. 330,000 tested, 0.46% active. AID 720580, 2013; calls by dose curve; tested in A549 cells; note: nearly all actives have a fitted effect of over 30% in size
Active calls of the source: *; [ ] = dose if it differs, or a comment. % is set by controls: 0 for no effect and ±100 for the full control effect; potency is the fitted concentration of half-maximal effect.

`CN1C(=O)C2(c3ccccc31)N(C)CC(c1ccccc1)C21SC(=S)N(Cc2ccco2)C1=O` (stereo not drawn) gave Vaccinia mCherry inactive, HCV inh 10µM* and VACV Venus inh -7%.
For CCCCN(CCCC)c1nc(-c2ccncc2)nc2ccccc12 the results were HCV inh 0%.
Screening C[C@H](NC(=O)c1ccco1)C(=O)Nc1nc(-c2ccccn2)cs1 returned Vaccinia mCherry -12%, HCV inh -13% and VACV Venus inh -13%.
Screening COc1cccc(-c2cc(C(=O)Nc3ccncc3)c3ccccc3n2)c1 returned Vaccinia mCherry -12%, HCV inh inconclusive and VACV Venus inh -18%.
Screening CN(C)[C@@H]1CCC[C@H]1OC(=O)C(c1ccccc1)c1ccccc1 returned Vaccinia mCherry -15%, HCV inh 1% and VACV Venus inh -5%.
`COc1ccc(NC(=O)CSc2nc(C)cs2)c(OC)c1` gave HCV inh -21%.
Screening Cc1ccccc1Cn1cc(S(=O)(=O)c2ccc(C(C)C)cc2)c(=O)c2cc3c(cc21)OCO3 returned Vaccinia mCherry -15%, HCV inh 10µM* and VACV Venus inh -11%.
Screening O=C(Nc1nc(-c2ccccn2)cs1)c1ccc(F)c(S(=O)(=O)N2CCOCC2)c1 returned HCV inh 3.5µM*.
Cc1ccc(-n2c(-c3ccccc3)n[nH]c2=S)cc1 was read as Vaccinia mCherry -14%, HCV inh 8% and VACV Venus inh -10%.
COc1cc(C2c3c([nH]c(=O)[nH]c3=O)Nc3ccc4ccccc4c32)ccc1O (stereo not drawn) was read as Vaccinia mCherry inconclusive, HCV inh 10µM* and VACV Venus inh -3%.
`Cc1ccc(S(=O)(=O)N2CCOCC2)cc1NC(=O)c1cc(-c2ccccn2)nc2ccccc12` gave Vaccinia mCherry 11µM*, HCV inh inconclusive and VACV Venus inh inconclusive.
Screening COCCCN1C(=O)c2ccc(C(=O)OCC(=O)N3CCN(c4ccccc4)CC3)cc2C1=O returned Vaccinia mCherry -21%, HCV inh -27%[8.37 µM] and VACV Venus inh -15%.
`CCC12CN3CCN(CC(C3)/C1=N/NC(N)=O)C2` gave Vaccinia mCherry -2%, HCV inh 7% and VACV Venus inh -2%.
COc1cc(CNCCc2ccc(S(N)(=O)=O)cc2)ccc1OCc1ccc(Cl)cc1 was read as HCV inh 4.5µM*.
Screening Cc1nc(Cl)sc1C(=O)Nc1ccc(F)cc1 returned Vaccinia mCherry inactive, HCV inh 23% and VACV Venus inh -17%.
CCOc1cc(CNc2ccccc2)cc(Br)c1OCC(=O)NC(C)(C)C was read as Vaccinia mCherry inconclusive, HCV inh 13µM* and VACV Venus inh inconclusive.
Screening CCOC(=O)CSc1nc2cc3c(cc2c(=O)n1CCCCCC(=O)NCc1ccc(OC)cc1)OCO3 returned Vaccinia mCherry -20% and VACV Venus inh -18%.
`COc1ccc(NC(=S)NC(NC(=O)c2cccc3ccccc23)C(Cl)(Cl)Cl)c([N+](=O)[O-])c1` (stereo not drawn) gave Vaccinia mCherry -20%, HCV inh 10µM* and VACV Venus inh -21%.
Screening CC(C)Oc1ccccc1/C=N/NC(=O)c1ccccc1Cl returned HCV inh -21%.
Screening COc1ccc(CCNC(=S)NCCc2ccc(OC)c(OC)c2)cc1OC returned Vaccinia mCherry inactive, HCV inh inconclusive and VACV Venus inh -13%.
For COc1ccc(OC)c(C(=O)NC2CC(C)(C)Cc3c2cnn3-c2ccccc2)c1 (stereo not drawn) the results were HCV inh 13µM*.
Cc1nc2ccccc2n1/N=C/c1ccc([N+](=O)[O-])o1 was read as Vaccinia mCherry 7.9µM*, HCV inh 10µM* and VACV Venus inh 11µM*.
For CCCCCc1c2c(cc(O)c1C(=O)O)OC(=O)c1c(cc(OC)cc1C(=O)CCCC)O2 the results were Vaccinia mCherry inactive, HCV inh 8% and VACV Venus inh 0%.
For C[C@H](CO)N1C[C@H](C)[C@@H](CN(C)Cc2ccc(Cl)c(Cl)c2)Oc2c(NC(=O)Cc3ccccc3)cccc2C1=O the results were Vaccinia mCherry 5.6µM*, HCV inh -28% and VACV Venus inh inconclusive.
Cc1cc(NC(=O)c2cc(-c3ccncc3)nc3ccccc23)ccc1Br was read as Vaccinia mCherry inconclusive, HCV inh 8.9µM* and VACV Venus inh -19%.
For Oc1ccccc1N=Cc1c(O)ccc2ccccc12 the results were Vaccinia mCherry -21%, HCV inh -7% and VACV Venus inh -22%.
COc1cc(C2C(=O)N(C3CCCCC3)CC(=O)N2C2CCCCC2)ccc1OC(C)C (stereo not drawn) was read as Vaccinia mCherry -9% and VACV Venus inh 0%.
`COc1ccc(CNC(=O)CCCCCNc2nc(=S)[nH]c3ccccc23)cc1` gave Vaccinia mCherry -6%, HCV inh inconclusive and VACV Venus inh -21%.
`Cc1ccc(NC(=O)CSc2nccn2C2CCCC2)cc1Cl` gave Vaccinia mCherry -18% and VACV Venus inh -9%.
Screening CCCCNC(=O)c1oc2ccc(S(=O)(=O)N3CCCC3)cc2c1C returned Vaccinia mCherry -9%, HCV inh -17% and VACV Venus inh -17%.
CCCOc1ccc(C(=O)N2CCN(Cc3ccc4c(c3)OCO4)CC2)cc1 was read as Vaccinia mCherry -3%, HCV inh inconclusive and VACV Venus inh -20%.
Screening Clc1ccc(CN2CCC(c3ccccc3)CC2)cc1 returned Vaccinia mCherry -8%, HCV inh -3% and VACV Venus inh -17%.
Cn1c2ccccc2c2c(C(=O)N3CCN(c4ccc(F)cc4)CC3)cn(C3CCCCC3)c(=O)c21 was read as Vaccinia mCherry -19% and VACV Venus inh -18%.
`COc1ccc2[nH]c(CCc3nc4c(OC)c(OC)ccc4[nH]3)nc2c1OC` gave Vaccinia mCherry -12% and VACV Venus inh -11%.
For C[C@H](CO)N1C[C@H](C)[C@@H](CN(C)Cc2ccccc2)Oc2c(NC(=O)Cc3ccccc3)cccc2C1=O the results were Vaccinia mCherry -9%, HCV inh inconclusive and VACV Venus inh inconclusive.
Screening CCOC(=O)C(N=Nc1nn[nH]n1)C(C)=O (stereo not drawn) returned Vaccinia mCherry inactive and VACV Venus inh 6%.
`CS(=O)(=O)Nc1nc2n(n1)C(c1ccccc1)CC(c1ccccc1)N2` (stereo not drawn) gave Vaccinia mCherry inactive, HCV inh 16% and VACV Venus inh -3%.
For COCCCn1c(SCC(=O)Nc2ccc(OC)cc2)nc2c(sc3ccccc32)c1=O the results were Vaccinia mCherry -6% and VACV Venus inh 2%.
For COc1ccccc1N1CCN(C(=O)c2cc(-c3ccccc3)nc3c2cnn3C(C)C)CC1 the results were Vaccinia mCherry -10% and VACV Venus inh -16%.
`COc1ccc(C2NN=C(c3c[nH]c4ccccc34)C2O)cc1` (stereo not drawn) gave Vaccinia mCherry -3%, HCV inh 11µM* and VACV Venus inh 1%.
CCN(CC)C(=O)c1oc2ccc(S(=O)(=O)N3CC(C)CC(C)C3)cc2c1C (stereo not drawn) was read as Vaccinia mCherry -11%, HCV inh 3.5µM* and VACV Venus inh -12%.
